Compounds without any hit were thinned out: in the full panel of roughly 83,000, 20% have a hit.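 A percent growth of 40 corresponds to 60% growth inhibition; 0 means no net growth; -100 means all cells died. Active threshold: below 10.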 Activity calls are given as the source filed them.

For one test, the system named is RPMI-8226 leukemia. In words: NCI-60 one-dose screen, 48 h (100 = growth as untreated, 0 = no growth, -100 = all killed). As to conditions: 10 µM unless noted.
As for `Nc1c(Br)cc2c(c1Br)Cc1cc([N+](=O)[O-])ccc1-2`, the growth is 91.3% (inactive).
Still for that read-out and setting: the value for `COC(=O)Cn1c2c(c3c(OC)cccc31)C(=O)c1ccccc1-2` was 85.3% (inactive); that for `O=C(/C=C/c1ccccc1)c1ccc(-n2cc(CN3CCN(c4cc5c(cc4F)c(=O)c(C(=O)O)cn5C4CC4)CC3)nn2)cc1` was -0.509% (active).
On the same count and under the same terms, the result for `Cc1cc2oc(/C=C/c3ccccc3)cc(=O)c2c(C)c1Cl` reads 94% (inactive); that for `Cc1nc(N/N=C/c2cn(-c3ccccc3)nc2-c2cc3ccccc3oc2=O)sc1N=Nc1ccccc1`, 89.3% (inactive); that for `Oc1c(CN2CCC(N3CCOCC3)CC2)cc(Cc2cc(CN3CCC(N4CCOCC4)CC3)c(O)c3ncccc23)c2cccnc12`, 34.8% (inactive).
For `N#Cc1nn(-c2cc(=O)[nH]c3ccc(Br)cc23)c(N)c1C#N`, the growth is -29.7% (active).
Regarding `CCCCO[C@@H]1C=C2[C@H]3CC(C)(C)C(=O)C[C@]3(C(=O)O[C@@H]3O[C@H](CO[C@@H]4O[C@H](CO)[C@@H](OC5OC(C)C(O)C(O)C5O)[C@H](O)[C@H]4O)[C@@H](O)[C@H](O)[C@H]3O)CC[C@@]2(C)[C@]2(C)CC[C@H]3C(C)(C)C(=O)CC[C@]3(C)[C@@H]12` (stereo partly specified), the growth is 20.4% (inactive).
As to `CC(=O)c1c(Nc2cccc(F)c2)[nH]c2c(Cl)cc(Cl)c(Cl)c2c1=O`, the growth was -8.11% (active).
On the same count and under the same terms, the value for `O=c1cc(CP(=O)(O)O)c2cc(O)c(-c3ccccc3)cc2o1` was 99.2% (inactive).
For the compound `CC(=O)c1sc(-c2ccc(F)cc2)cc1O`, the growth was 105% (inactive).
As to `CC(=O)c1ccc(-n2cc(CN3CCN(c4cc5c(cc4F)c(=O)c(C(=O)O)cn5C4CC4)CC3)nn2)cc1`, the growth was 47.9% (inactive).
Regarding `COc1ccc(CN2C(=O)OC(C)(COC(C)=O)C2=O)cc1` (stereo unspecified), the growth is 103% (inactive).
`O=C1CCCC1[n+]1ccccc1` (stereo unspecified): the growth was 103% (inactive).
Still for that read-out and setting: the value for `CN(C)CCC(=O)C1CC1` was 101% (inactive); that for `Nc1ccc(-c2ccncc2)cc1NC(=O)N1CCCC1` was 82.2% (inactive); that for `O=c1oc2c(cnc3ccccc32)cc1-c1cccc(Cl)c1` was 101% (inactive).
On to `C/C(=C(\c1ccc(OCCN2CCCCCC2)cc1)c1ccc(OC(=O)c2ccccc2)cc1)c1ccc(Cl)cc1`, for which the growth is 13.1% (inactive).
Consider `Nc1cccc(-c2ccc(COc3ccc(CC4SC(=O)NC4=O)cc3)cc2)c1` (stereo unspecified), for which the growth is 53.8% (inactive).
Take `C=C(C)[C@@H]1CC[C@]2(COC3CCCCO3)CC[C@]3(C)[C@H](CC[C@@H]4[C@@]5(C)C=C(C=O)C(=O)C(C)(C)[C@@H]5CC[C@]43C)[C@@H]12` (stereo partly specified): the growth was -6.13% (active).
For `O=C1CCCCN1c1ccc(C2=NCCCN2)cc1`, the growth is 57.4% (inactive).
Regarding `Cc1cc(=O)oc2cc(Oc3nc(Br)cn4c(Br)cnc34)ccc12`, the growth was 95.5% (inactive).
As for `C=CN(C(=O)N1CCN(c2cc3c(cc2F)c(=O)c(C(=O)O)cn3C2CC2)CC1)c1nc(-c2ccc(Cl)cc2)cs1`, the growth was 15.9% (inactive).
In the case of `Cc1ccccc1N1CCN(C(=S)c2ccccc2)CC1`, the growth was 115% (inactive).
Take `COc1ccc(Cl)cc1Nc1nc(C(F)(F)F)ccc1C(=O)N/N=C/c1ccc([N+](=O)[O-])cc1`: the growth is -49.7% (active).
On the same count and under the same terms, the result for `O=C(Nc1nc(Cl)nc(Nc2ccc(N3CCOCC3=O)cc2)n1)c1ccc(Cl)s1` reads 90.3% (inactive).
Consider `COCCOC(C)C(/C=N/NC(N)=S)=N/NC(N)=S` (stereo unspecified), for which the growth is 36.2% (inactive).

A further test relates to OVCAR-8 ovarian. Described as above. As to conditions: 10 µM unless noted.
Take `CCn1cc(C(=O)O)c(=O)c2cc(F)c(N3CCN(CC(=O)Nc4ccccc4)C(C)C3)c(F)c21` (stereo unspecified): the growth is 98.3% (inactive).
Turning to `c1cc(OCCN2CCCCC2)ccc1CNc1ccc2nc(CCC3CCCCC3)[nH]c2c1`, the growth is 36.6% (inactive).
Take `COC1C(O)CC(OC2CC(OC3CC(O[C@@H]4C(=O)c5c(cc6cc(OC7CC(OC8CC(O)C(O)C(C)O8)C(O)C(C)O7)c(C)c(O)c6c5O)CC4[C@H](OC)C(=O)C(C)=O)OC(C)C3O)OC(C)C2O)OC1C` (stereo partly specified): the growth was 4.01% (active).
Consider `Cc1ccc(OCCOCCOCCOc2ccc(C)n(O)c2=S)c(=S)n1O`, for which the growth is 39.3% (inactive).
Still for that read-out and setting: the value for `Cn1cc(-c2csc(-c3cn(CCCN4CCOCC4)c4ccc(F)cc34)n2)c2cccnc21` was 47.6% (inactive); that for `O=C1c2cccnc2C(=O)c2c1c(C(=O)OCCc1ccccn1)c1ccccn21` was -14% (active).
On the same count and under the same terms, the value for `C#CCOc1cccc(Nc2ncnc3c2ncn3C2CCN(C(=O)CCl)C2)c1` (stereo unspecified) was 5.81% (active).
`O=C(Cn1nc(-c2cccc3ccccc23)ccc1=O)NCc1cccc(Cl)c1`: the growth is 39.5% [50 µM] (inactive).
As for `CC1(C)CC[C@]23CC[C@]4(C)[C@H](CC[C@@H]5[C@@]6(C)C/C(=C/O)C(=O)C(C)(C)[C@@H]6CC[C@]54C)[C@H]2[C@H]1OC3`, the growth is 104% (inactive).
For `Clc1ccc(-c2cc(-c3ccccc3)nc(N3CCN(CCCNc4ccnc5cc(Cl)ccc45)CC3)n2)cc1`, the growth was -47.5% (active).
Turning to `Nc1nc(C(=O)N/N=C/c2ccc(F)cc2)nn1-c1ccc(S(N)(=O)=O)cc1`, the growth is 97.5% (inactive).
Regarding `CN(C)c1ccc(CNCCO)cc1`, the growth was 90.6% (inactive).
Regarding `Nc1c(Br)cc2c(c1Br)Cc1cc([N+](=O)[O-])ccc1-2`, the growth is 95.4% (inactive).
Still for that read-out and setting: the value for `COC(=O)Cn1c2c(c3c(OC)cccc31)C(=O)c1ccccc1-2` was 107% (inactive).
As to `O=C(/C=C/c1ccccc1)c1ccc(-n2cc(CN3CCN(c4cc5c(cc4F)c(=O)c(C(=O)O)cn5C4CC4)CC3)nn2)cc1`, the growth is 62% (inactive).
Take `Cc1cc2oc(/C=C/c3ccccc3)cc(=O)c2c(C)c1Cl`: the growth is 100% (inactive).
Turning to `Cc1nc(N/N=C/c2cn(-c3ccccc3)nc2-c2cc3ccccc3oc2=O)sc1N=Nc1ccccc1`, the growth is 103% (inactive).
Consider `Oc1c(CN2CCC(N3CCOCC3)CC2)cc(Cc2cc(CN3CCC(N4CCOCC4)CC3)c(O)c3ncccc23)c2cccnc12`, for which the growth was 19.6% (inactive).
As for `N#Cc1nn(-c2cc(=O)[nH]c3ccc(Br)cc23)c(N)c1C#N`, the growth is 96% (inactive).
As for `CCCCO[C@@H]1C=C2[C@H]3CC(C)(C)C(=O)C[C@]3(C(=O)O[C@@H]3O[C@H](CO[C@@H]4O[C@H](CO)[C@@H](OC5OC(C)C(O)C(O)C5O)[C@H](O)[C@H]4O)[C@@H](O)[C@H](O)[C@H]3O)CC[C@@]2(C)[C@]2(C)CC[C@H]3C(C)(C)C(=O)CC[C@]3(C)[C@@H]12` (stereo partly specified), the growth was 94.4% (inactive).
For the compound `CC(=O)c1c(Nc2cccc(F)c2)[nH]c2c(Cl)cc(Cl)c(Cl)c2c1=O`, the growth was 7.74% (active).
For the compound `O=c1cc(CP(=O)(O)O)c2cc(O)c(-c3ccccc3)cc2o1`, the growth was 101% (inactive).
For `CC(=O)c1sc(-c2ccc(F)cc2)cc1O`, the growth is 104% (inactive).
As to `CC(=O)c1ccc(-n2cc(CN3CCN(c4cc5c(cc4F)c(=O)c(C(=O)O)cn5C4CC4)CC3)nn2)cc1`, the growth is 95.1% (inactive).
`COc1ccc(CN2C(=O)OC(C)(COC(C)=O)C2=O)cc1` (stereo unspecified): the growth was 104% (inactive).
In the case of `O=C1CCCC1[n+]1ccccc1` (stereo unspecified), the growth was 85.8% (inactive).
With `CN(C)CCC(=O)C1CC1`, the growth was 106% (inactive).
Still for that read-out and setting: the value for `Nc1ccc(-c2ccncc2)cc1NC(=O)N1CCCC1` was 85.3% (inactive); that for `O=c1oc2c(cnc3ccccc32)cc1-c1cccc(Cl)c1` was 109% (inactive).
On the same count and under the same terms, the value for `C/C(=C(\c1ccc(OCCN2CCCCCC2)cc1)c1ccc(OC(=O)c2ccccc2)cc1)c1ccc(Cl)cc1` was 42.6% (inactive); that for `Nc1cccc(-c2ccc(COc3ccc(CC4SC(=O)NC4=O)cc3)cc2)c1` (stereo unspecified) was 70.1% (inactive).
On to `C=C(C)[C@@H]1CC[C@]2(COC3CCCCO3)CC[C@]3(C)[C@H](CC[C@@H]4[C@@]5(C)C=C(C=O)C(=O)C(C)(C)[C@@H]5CC[C@]43C)[C@@H]12` (stereo partly specified), for which the growth was -39.2% (active).
In the case of `O=C1CCCCN1c1ccc(C2=NCCCN2)cc1`, the growth is 104% (inactive).
Turning to `Cc1cc(=O)oc2cc(Oc3nc(Br)cn4c(Br)cnc34)ccc12`, the growth was 64.7% (inactive).
As for `C=CN(C(=O)N1CCN(c2cc3c(cc2F)c(=O)c(C(=O)O)cn3C2CC2)CC1)c1nc(-c2ccc(Cl)cc2)cs1`, the growth was 67.3% (inactive).
For `Cc1ccccc1N1CCN(C(=S)c2ccccc2)CC1`, the growth was 96.4% (inactive).
Consider `COc1ccc(Cl)cc1Nc1nc(C(F)(F)F)ccc1C(=O)N/N=C/c1ccc([N+](=O)[O-])cc1`, for which the growth was 9.77% (active).
With `O=C(Nc1nc(Cl)nc(Nc2ccc(N3CCOCC3=O)cc2)n1)c1ccc(Cl)s1`, the growth was 87.6% (inactive).
`COCCOC(C)C(/C=N/NC(N)=S)=N/NC(N)=S` (stereo unspecified): the growth is 57.1% (inactive).

Source of the values: PubChem BioAssay (NCI).
